aSyn rescue: inhibitors of alpha-synuclein toxicity in yeast. Yeast expressing alpha-synuclein, growth rescue, BacTiter-Glo, 24 h. Potency, µM (highest dose often 46.1 µM), without a hit: at the top dose growth rescue (activation), hits mostly activators. actives 0.14% (n = 370,000). AID 652106; also: % of control where 0% means no effect; nearly all actives have a fitted effect of over 65% in size
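Readout is rescue of growth in alpha-synuclein-expressing yeast, so inhibitors of toxicity appear as activators. Growth after 24 hr at 30 deg C in galactose medium is quantified by luminescence.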
Abeta rescue: compounds reversing amyloid beta toxicity in yeast; Potency, µM (series often up to 46.1 µM), usual class: activators; yeast expressing A-beta42, growth rescue, OD600, 48 h; response scale: 0% DMSO, 100% iron-clioquinol control; actives 0.063% (n = 410,000); also: nearly all actives have a fitted effect of over 55% in size
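Growth rescue measured by 600 nm absorbance after 48 h yeast culture at 30 C with compound. Values normalized between DMSO and an equimolar ferric chloride plus clioquinol control.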
FUS suppressor: rescues growth of FUS-expressing yeast; S. cerevisiae FUS-expressing, growth rescue, OD600, 24 h; Potency, µM (top dose mostly 76.6 µM), most hits filed as activators; actives 0.24% (n = 390,000);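 also: plate controls were DMSO vehicle for no effect and reference control for full effect; nearly all actives have a fitted effect of over 55% in size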
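Read-out: OD at 600 nm after 24hr at 30C, reporting rescue of FUS-induced yeast toxicity. Cells at OD 0.005 in galactose (2%) minimal medium; compounds tested in a dilution series; CP55940 titration from 92uM final as control.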
TDP-43 yeast inh: TDP-43 toxicity inhibition in yeast; Potency, µM (top dose mostly 46.1 µM), inactives show at the top dose growth rescue (activation), usual class: activators; TDP-43 expressing yeast growth rescue, BacTiter-Glo, 24 h; actives 1.8% (n = 410,000); AID 652104; also: % of control where 0% means no effect; nearly all actives have a fitted effect of over 50% in size
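In this qHTS, compounds that restore growth of yeast expressing TDP-43 appear as activators. Cells (OD600=0.02, galactose medium, raffinose-pregrown) are incubated with compound 24 hr at 30 deg C and growth is quantified by BacTiter-Glo.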
The depositor's hits bear a star; [ ] = remark or other dose. Rows were chosen to be rich in hits. Some 2.1% of all compounds tested hit in one or more screens of this group. Calls follow the shape of the dose curve; as a rule, active = well fitted curve in the direction sought with a large enough effect; inconclusive = small, poorly fitted or top-dose-only effect, or another doubt; inactive = no such curve, though single readings can be large; an effect the other way counts as inactive or inconclusive. Potency is read from the fitted curve at half-maximal effect.

Screening COc1ccc(-c2cc(C(=O)OC3CCOC3=O)c3ccccc3n2)cc1 (stereo unspecified) returned aSyn rescue -5%, Abeta rescue inactive, FUS suppressor inactive and TDP-43 yeast inh 16µM*.
`CC1CCCC(NC(=O)COC(=O)c2ccc(N(C)C)cc2)C1C` (stereo unspecified) gave Abeta rescue inactive, FUS suppressor inactive and TDP-43 yeast inh 10µM*.
Screening Cc1cc(C)c(OCC(=O)OC(C)C(=O)N2CCc3ccccc32)c(C)c1 (stereo unspecified) returned aSyn rescue -19%, Abeta rescue inactive, FUS suppressor inactive and TDP-43 yeast inh 22µM*.
N#Cc1c(C(F)(F)F)cc(-c2cccs2)nc1SCC(=O)Nc1cccc(Br)c1 was read as Abeta rescue inactive, FUS suppressor inactive and TDP-43 yeast inh 26%.
`Nc1ncnc2c1ncn2[C@H]1CC[C@@H](CO)O1` gave aSyn rescue -7%, Abeta rescue inactive, FUS suppressor inactive and TDP-43 yeast inh 13µM*.
For Cc1ccc(-c2noc(C3CCCN(C(=O)c4ccccc4Br)C3)n2)cc1 (stereo unspecified) the results were aSyn rescue 0%, Abeta rescue inactive, FUS suppressor inactive and TDP-43 yeast inh 13µM*.
O/N=C/c1ccc(OCc2ccccc2)c(Br)c1 was read as aSyn rescue -15%, Abeta rescue inactive, FUS suppressor inactive and TDP-43 yeast inh 13µM*.
For COc1cc2c(cc1OC)CN(C(=O)Nc1ccccc1Cl)CC2 the results were aSyn rescue 6%, Abeta rescue inactive, FUS suppressor inactive and TDP-43 yeast inh 11µM*.
COc1ccc(-c2nc(CS(=O)(=O)CC(=O)NCCc3ccccc3)c(C)o2)cc1 was read as aSyn rescue -6%, Abeta rescue inactive, FUS suppressor inactive and TDP-43 yeast inh 12%.
For CCN(c1ccccc1)S(=O)(=O)c1nnc(NC(=O)COc2ccccc2F)s1 the results were Abeta rescue inactive, FUS suppressor inactive and TDP-43 yeast inh 0%.
`O=C(c1cccc(F)c1)N1CCN(c2cccc(C(F)(F)F)c2)CC1` gave aSyn rescue 12%, Abeta rescue inactive, FUS suppressor inactive and TDP-43 yeast inh 14µM*.
`COc1ccc(S(=O)Cc2ccc(C(=O)N3CCN(c4cccc(C)c4C)CC3)o2)cc1` (stereo unspecified) gave aSyn rescue 5%, Abeta rescue inactive, FUS suppressor inactive and TDP-43 yeast inh 20µM*.
For O=C1c2ccccc2/C(=C\c2ccc3[nH]ccc3c2)N1c1ccccc1 the results were aSyn rescue -22%, Abeta rescue inactive, FUS suppressor inactive and TDP-43 yeast inh inconclusive.
O=C(COc1ccccc1)Nc1nnc(-c2ccccc2)o1 was read as aSyn rescue 20µM*, Abeta rescue inconclusive, FUS suppressor inactive and TDP-43 yeast inh inconclusive.
Screening c1ccc(CNc2ncnc3c2ncn3C2CCCCO2)cc1 (stereo unspecified) returned aSyn rescue 2%, Abeta rescue inactive, FUS suppressor inactive and TDP-43 yeast inh -4%.
Screening COc1ccc(-c2ccccc2)cc1NC(=O)C1(C)CCN1C(=O)C(C)C (stereo unspecified) returned aSyn rescue 2%, Abeta rescue inactive, FUS suppressor inconclusive and TDP-43 yeast inh 35µM*.
`Cc1ccccc1C(=O)NNC(=S)NC(=O)c1cccs1` gave aSyn rescue 3.5µM*, Abeta rescue inactive, FUS suppressor inactive and TDP-43 yeast inh inconclusive.
Screening O=C(Nc1ccccc1)c1ccccc1Oc1ccc(C(F)(F)F)cc1[N+](=O)[O-] returned aSyn rescue 18%, Abeta rescue inactive, FUS suppressor inactive and TDP-43 yeast inh 20µM*.
O=C(Nc1ccccc1C(=O)NCc1ccccc1)c1ccccc1Br was read as aSyn rescue -27%, Abeta rescue inactive, FUS suppressor inactive and TDP-43 yeast inh 17%.
For Nc1c2ccccc2nc2ccccc12 the results were aSyn rescue 13%, Abeta rescue inactive, FUS suppressor inactive and TDP-43 yeast inh -23%.
For O=C(c1cccs1)N1CCN(c2ccc([N+](=O)[O-])cc2F)CC1 the results were aSyn rescue 2%, Abeta rescue inactive, FUS suppressor inactive and TDP-43 yeast inh 21%.
Screening N#CC(C(=O)OC1CCCCC1)c1nc2ccccc2nc1N1CCOCC1 (stereo unspecified) returned aSyn rescue -4%, Abeta rescue inactive, FUS suppressor inactive and TDP-43 yeast inh -5%.
For Cc1cc(-c2ccc(C)c(S(=O)(=O)NCc3ccc(Cl)cc3)c2)on1 the results were Abeta rescue inactive, FUS suppressor inactive and TDP-43 yeast inh 32µM*.
Screening Cc1cccc(NC(=S)N(CCN2CCOCC2)Cc2cc3cc4c(cc3[nH]c2=O)OCO4)c1 returned aSyn rescue -3%, Abeta rescue inactive, FUS suppressor inactive and TDP-43 yeast inh 18%.
`O=C(c1ccccc1)N1CCN(C(=O)c2nn3c(C(F)(F)F)cc(-c4ccco4)nc3c2Cl)CC1` gave aSyn rescue -7%, Abeta rescue inactive, FUS suppressor inactive and TDP-43 yeast inh 0%.
`CC(C)(C)C1=NN=C2c3ccccc3C(=O)C21` (stereo unspecified) gave aSyn rescue -15%, Abeta rescue inactive, FUS suppressor inactive and TDP-43 yeast inh 16µM*.
`O=C(c1cnc(N2CCCCC2)c2ccccc12)N1CCN(c2ccccc2F)CC1` gave Abeta rescue inactive, FUS suppressor inactive and TDP-43 yeast inh 27%.
`CCCCn1c(=O)c(C(=O)OCC)c(O)c2ccccc21` gave aSyn rescue 7%, Abeta rescue inactive, FUS suppressor inconclusive and TDP-43 yeast inh 16µM*.
O=S(=O)(NCc1ccc2c(c1)OCO2)c1ccc(Cl)s1 was read as aSyn rescue 9%, Abeta rescue inactive, FUS suppressor inactive and TDP-43 yeast inh 11µM*.
For O=C(c1ccc2ncsc2c1)N1CCN(c2ccccc2Cl)CC1 the results were aSyn rescue -1%, Abeta rescue inactive, FUS suppressor inactive and TDP-43 yeast inh 10µM*.
For Cc1cc(N/N=C/c2cccc(Cl)c2)nc(-n2nc(C)cc2C)n1 the results were aSyn rescue 12%, Abeta rescue inactive, FUS suppressor inactive and TDP-43 yeast inh 14µM*.
O=C(CSc1nc(=O)n(CCCN2CCOCC2)c2c1CCC2)Nc1ccc(F)cc1 was read as aSyn rescue -1%, Abeta rescue inactive, FUS suppressor inactive and TDP-43 yeast inh 7%.
Screening COc1ccc(OC)c(C(=O)Cn2nnc3ccccc3c2=O)c1 returned aSyn rescue 4%, Abeta rescue inactive, FUS suppressor inactive and TDP-43 yeast inh -11%.
For O=C(Cc1cnc2ncnn2c1)N1CCc2c([nH]c3ccccc23)C1c1ccccc1F (stereo unspecified) the results were aSyn rescue 3%, Abeta rescue inactive, FUS suppressor inactive and TDP-43 yeast inh -10%[1.82 µM].
`Cc1ccc(S(=O)(=O)N[C@H](C(=O)NCC2CCC(C(=O)O)CC2)C(C)C)cc1` (stereo partly specified) gave aSyn rescue 4%, Abeta rescue inactive, FUS suppressor inactive and TDP-43 yeast inh -10%.

From PubChem
